Structures can show the parent of a compound that is named as a salt. A number with no mark means an inactive call.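 Rule for the calls: active = log2 fold change beyond 2 SD from the library mean after excluding viability outliers; inactive = within 2 SD.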
biological target: PARP1 L713F-nLuc biosensor (HCT116) (UniProt P09874); experiment: PARP1 L713F-nLuc/akaLuc ratio relative to DMSO control (biosensor stabilization) (fold change); higher = more PARP1 biosensor stabilization (target engagement / stabilizer), active = hit call of the paper; settings: stock concentration (mM; final µM = stock mM x 1): 10; 24 h
Sequence (P09874 whole entry L713F, looked up): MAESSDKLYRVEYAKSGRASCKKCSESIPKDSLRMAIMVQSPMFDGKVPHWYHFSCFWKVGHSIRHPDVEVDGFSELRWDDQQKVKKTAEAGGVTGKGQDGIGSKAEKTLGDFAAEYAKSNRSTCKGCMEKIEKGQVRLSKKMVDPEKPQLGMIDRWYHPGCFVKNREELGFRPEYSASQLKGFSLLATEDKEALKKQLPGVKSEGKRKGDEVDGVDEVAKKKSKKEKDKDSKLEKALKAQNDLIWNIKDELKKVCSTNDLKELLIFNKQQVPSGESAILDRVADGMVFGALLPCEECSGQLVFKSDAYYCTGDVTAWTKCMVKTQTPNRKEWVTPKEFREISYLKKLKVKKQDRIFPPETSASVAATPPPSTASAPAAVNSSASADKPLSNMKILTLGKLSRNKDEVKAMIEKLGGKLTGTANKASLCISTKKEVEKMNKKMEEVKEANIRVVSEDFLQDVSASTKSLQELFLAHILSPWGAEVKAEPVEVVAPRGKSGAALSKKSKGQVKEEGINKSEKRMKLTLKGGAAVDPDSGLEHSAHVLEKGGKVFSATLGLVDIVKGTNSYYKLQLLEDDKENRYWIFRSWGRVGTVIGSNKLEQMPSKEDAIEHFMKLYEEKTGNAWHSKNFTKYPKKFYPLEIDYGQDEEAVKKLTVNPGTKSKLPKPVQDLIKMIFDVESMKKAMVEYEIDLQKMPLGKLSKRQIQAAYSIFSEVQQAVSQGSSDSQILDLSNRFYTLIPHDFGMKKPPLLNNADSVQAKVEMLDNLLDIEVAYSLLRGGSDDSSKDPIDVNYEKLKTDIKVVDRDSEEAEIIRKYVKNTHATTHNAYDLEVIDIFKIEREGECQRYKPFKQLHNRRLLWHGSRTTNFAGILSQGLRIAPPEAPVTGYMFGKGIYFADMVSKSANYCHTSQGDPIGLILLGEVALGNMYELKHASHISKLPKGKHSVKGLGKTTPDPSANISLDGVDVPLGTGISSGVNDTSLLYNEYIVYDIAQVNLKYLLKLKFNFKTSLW

Row | SMILES | PARP1 L713F-nLuc/akaLuc ratio
1 | O=C(O)CNC(=O)c1ncc(-c2cccc(Cl)c2)cc1O [Vadadustat] | 1.03
2 | Nc1ncn([C@H]2C[C@H](O)[C@@H](CO)O2)c(=O)n1 [Decitabine] | 3.01 (active)
3 | COc1cc2cc(Oc3ccc4ccc(=O)oc4c3)c(=O)oc2cc1O [Daphnoretin] | 0.72
4 | CCCCCCCCCCCCC/C=C/[C@@H](O)[C@@H](N)CO [D-erythro-Sphingosine] | 1.21
5 | COc1cc(Nc2ncc3c(n2)-c2ccc(Cl)cc2C(c2c(F)cccc2OC)=NC3)ccc1C(=O)O [Alisertib] | 0.939
6 | Cc1[nH]nc(C(F)(F)F)c1Cc1sc2c(c1C(=O)N1C[C@](C)(O)CO1)c(=O)n(C)c(=O)n2C(C)C | 0.93
7 | N#Cc1ccc(COC[C@H]2O[C@@H](n3c(NCc4ccc(Cl)c(Cl)c4)nc4c(N)ncnc43)[C@H](O)[C@@H]2O)cc1 | 0.717
8 | Cc1nc(N)nc(N)c1-c1ccc(Cl)c(Cl)c1 [Metoprine] | 0.685
9 | COc1cc2onc(C)c2cc1NS(=O)(=O)c1cc(Br)ccc1OC | 0.95
10 | O=c1[nH]ccc2c(O)cccc12 [1,5-Isoquinolinediol] | 2.7 (active)
11 | COc1cc(C(=O)Nc2ccccc2-c2cn3c(CN4CCNCC4)csc3n2)cc(OC)c1OC | 0.569
12 | C=CC(=O)Nc1cccc(-c2c[nH]cc2CN(C)CCN)c1 | 1.61
13 | Cc1ccc(Oc2nc3cc(-c4ccc(-c5ccccc5)cc4)c(Cl)cc3[nH]2)cc1C(=O)O | 0.635
14 | Cn1cc(C(=O)Nc2ccc([C@@H]3C[C@H]3NCC3CC3)cc2)cn1 | 0.949
15 | O=C1CCc2ccccc2O1 [Dihydrocoumarin] | 0.769
16 | C[C@@H]1CCN(C(=O)CC#N)C[C@@H]1N(C)c1ncnc2[nH]ccc12 [Tofacitinib] | 0.723
17 | O=C(O)C(Cc1c[nH]c2ccccc12)N1C(=O)c2ccccc2C1=O (stereo unspecified) | 1.39
18 | Cn1c(=O)c2c(ncn2CC(=O)O)n(C)c1=O [Acefylline] | 0.921
19 | Nc1nc(OCc2cc(Br)cs2)c2[nH]cnc2n1 [Lomeguatrib] | 1.01
20 | NC(=O)c1ccc(I)c([N+](=O)[O-])c1 [Iniparib] | 1.12
21 | Cn1cc(C2=C(c3c4n(c5ccccc35)CCC(CN)C4)C(=O)NC2=O)c2ccccc21 (stereo unspecified) [Bisindolylmaleimide X (hydrochloride)] | 0.725
22 | Cc1ccc(NC(=O)c2ccc(CN3CCN(C)CC3)cc2)cc1Nc1nc(-c2cccnc2)cs1 [Masitinib (AB1010)] | 0.851
23 | O=C(O)c1ccc(Nc2ncc3c(n2)-c2ccc(Cl)cc2C(c2c(F)cccc2F)=NC3)cc1 | 1.87
24 | Cc1cc(C)c(CN2CCc3c(Cl)cc(-c4c(C)noc4C)c(Cl)c3C2=O)c(=O)[nH]1 | 0.881
25 | O=C(NOC[C@H](O)CO)c1ccc(F)c(F)c1Nc1ccc(I)cc1F | 0.6
26 | Nc1nc2cc(-c3ccc4ncc(C(=O)N5CCOCC5)n4c3)ccc2o1 [Serabelisib (INK-1117,MLN-1117,TAK-117)] | 1.31
